Assay results from PubChem BioAssay AID1159580 (chemical genetic matrix, 2015).
The campaign covered roughly 5,500 compounds. About 2,000 (36%) were called active. Not shown: some 18% with an inconclusive outcome. Rule as the data show it: active = normalized growth mostly below about 0.91 (no sharp cut-off); inconclusive = no clear call, values can overlap the other calls; inactive = mostly above about 0.92. The list shows a part of the results.

Assay: chemical genetic growth profiling, strain panel (AID 1159580);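 also: tested at 20 µM; growth read once vehicle control cultures reached saturation at 30 °C; 1 = growth at the plate median or of vehicle wells; lower values mean less growth of the strain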
Details: growth OD

Measured: normalized growth

COC(=O)c1c(C)cc(OC)cc1O
inactive: S. cerevisiae deletion strains, locus YJR075W, strain HOC1, hits give low values 0.974 | S. cerevisiae deletion strains, locus YKL009W, strain mrt4, hits give low values 0.964 | S. cerevisiae deletion strains, locus YKL068W, hits give low values 0.995 | S. cerevisiae deletion strains, locus YKL085W, strain MDH1 (second series), hits give low values 0.978 | S. cerevisiae deletion strains, locus YKL085W, strain MDH1, hits give low values 0.978 | S. cerevisiae deletion strains, locus YKL160W, strain elf1, hits give low values 0.971 | S. cerevisiae deletion strains, locus YKL190W, strain CNB1, hits give low values 0.991 | S. cerevisiae deletion strains, locus YKR001C, strain vps1, hits give low values 0.959 | S. cerevisiae deletion strains, locus YKR026C, strain gcn3, hits give low values 0.972 | S. cerevisiae deletion strains, locus YKR091W, strain srl3, hits give low values 0.974 | S. cerevisiae deletion strains, locus YLL001W, strain dnm1, hits give low values 0.973 | S. cerevisiae deletion strains, locus YLL026W, hits give low values 0.981 | S. cerevisiae deletion strains, locus YLL041C, strain sdh2, hits give low values 1 | S. cerevisiae deletion strains, locus YLR027C, strain aat2, hits give low values 0.967 | S. cerevisiae deletion strains, locus YLR039C, strain RIC1, hits give low values 0.995 | S. cerevisiae deletion strains, locus YLR058C, strain SHM2, hits give low values 0.998 | S. cerevisiae deletion strains, locus YLR102C, strain apc9, hits give low values 0.981 | S. cerevisiae deletion strains, locus YLR113W, strain HOG1, hits give low values 1.02 | S. cerevisiae deletion strains, locus YLR221C, strain rsa3, hits give low values 0.959 | S. cerevisiae deletion strains, locus YLR258W, strain gsy2, hits give low values 0.974 | S. cerevisiae deletion strains, locus YLR262C, strain YPT6 (second series), hits give low values 1.02 | S. cerevisiae deletion strains, locus YLR262C, strain YPT6, hits give low values 1.01 | S. cerevisiae deletion strains, locus YLR268W, strain sec22, hits give low values 0.989 | S. cerevisiae deletion strains, locus YLR320W, strain mms22, hits give low values 0.947 | S. cerevisiae deletion strains, locus YLR330W, strain CHS5, hits give low values 0.993 | S. cerevisiae deletion strains, locus YLR342W, strain FKS1 (second series), hits give low values 1 | S. cerevisiae deletion strains, locus YLR342W, strain FKS1, hits give low values 0.989 | S. cerevisiae deletion strains, locus YLR357W, strain rsc2, hits give low values 0.983 | S. cerevisiae deletion strains, locus YLR370C, strain arc18, hits give low values 0.986 | S. cerevisiae deletion strains, locus YLR371W, strain rom2, hits give low values 0.989 | S. cerevisiae deletion strains, locus YLR384C, strain iki3, hits give low values 0.976 | S. cerevisiae deletion strains, locus YLR418C, strain cdc73, hits give low values 0.941 | S. cerevisiae deletion strains, locus YML016C, strain PPZ1, hits give low values 0.982 | S. cerevisiae deletion strains, locus YML032C, strain rad52, hits give low values 0.976 | S. cerevisiae deletion strains, locus YML120C, strain ndi1, hits give low values 0.988 | S. cerevisiae deletion strains, locus YML124C, strain tub3, hits give low values 0.984 | S. cerevisiae deletion strains, locus YMR058W, strain fet3, hits give low values 0.978 | S. cerevisiae deletion strains, locus YMR078C, strain ctf18, hits give low values 0.981 | S. cerevisiae deletion strains, locus YMR125W, strain sto1, hits give low values 0.993 | S. cerevisiae deletion strains, locus YMR129W, hits give low values 0.993 | S. cerevisiae deletion strains, locus YMR205C, strain PFK2, hits give low values 0.95 | S. cerevisiae deletion strains, locus YMR223W, strain ubp8, hits give low values 0.971 | S. cerevisiae deletion strains, locus YMR231W, strain pep5, hits give low values 1 | S. cerevisiae deletion strains, locus YMR263W, strain SAP30, hits give low values 0.982 | S. cerevisiae deletion strains, locus YMR307W, strain GAS1, hits give low values 1.03 | S. cerevisiae deletion strains, locus YNL067W, strain RPL9B, hits give low values 0.994 | S. cerevisiae deletion strains, locus YNL071W, strain lat1, hits give low values 0.98 | S. cerevisiae deletion strains, locus YNL128W, strain TEP1, hits give low values 1.01 | S. cerevisiae deletion strains, locus YNL153C, strain GIM3, hits give low values 0.988 | S. cerevisiae deletion strains, locus YNL183C, strain NPR1, hits give low values 0.979 | S. cerevisiae deletion strains, locus YNL209W, strain ssb2, hits give low values 0.999 | S. cerevisiae deletion strains, locus YNL233W, strain BNI4, hits give low values 0.992 | S. cerevisiae deletion strains, locus YNL248C, strain rpa49, hits give low values 0.982 | S. cerevisiae deletion strains, locus YNL250W, strain rad50, hits give low values 0.979 | S. cerevisiae deletion strains, locus YNL271C, strain bni1, hits give low values 0.978 | S. cerevisiae deletion strains, locus YNL298W, strain CLA4, hits give low values 0.996 | S. cerevisiae deletion strains, locus YNL307C, strain MCK1, hits give low values 0.914 | S. cerevisiae deletion strains, locus YNL322C, strain KRE1 (second series), hits give low values 0.953 | S. cerevisiae deletion strains, locus YNL322C, strain KRE1, hits give low values 0.997 | S. cerevisiae deletion strains, locus YNR049C, strain mso1, hits give low values 0.998 | S. cerevisiae deletion strains, locus YNR052C, strain pop2, hits give low values 1 | S. cerevisiae deletion strains, locus YOL006C, strain TOP1, hits give low values 0.848 | S. cerevisiae deletion strains, locus YOL012C, strain htz1 0.923 | S. cerevisiae deletion strains, locus YOL147C, strain pex11, hits give low values 0.978 | S. cerevisiae deletion strains, locus YOR001W, strain rrp6, hits give low values 0.985 | S. cerevisiae deletion strains, locus YOR061W, strain CKA2, hits give low values 1.01 | S. cerevisiae deletion strains, locus YOR069W, strain VPS5, hits give low values 0.995 | S. cerevisiae deletion strains, locus YOR070C, strain gyp1, hits give low values 0.971 | S. cerevisiae deletion strains, locus YOR080W, strain dia2, hits give low values 0.982 | S. cerevisiae deletion strains, locus YOR083W, strain WHI5, hits give low values 0.96 | S. cerevisiae deletion strains, locus YOR106W, strain vam3, hits give low values 0.978 | S. cerevisiae deletion strains, locus YOR136W, strain idh2, hits give low values 0.995 | S. cerevisiae deletion strains, locus YOR144C, strain elg1, hits give low values 0.99 | S. cerevisiae deletion strains, locus YOR184W, strain ser1, hits give low values 0.922 | S. cerevisiae deletion strains, locus YOR231W, strain MKK1, hits give low values 1.03 | S. cerevisiae deletion strains, locus YOR265W, strain rbl2, hits give low values 0.965 | S. cerevisiae deletion strains, locus YOR270C, strain vph1, hits give low values 0.891 | S. cerevisiae deletion strains, locus YOR290C, strain snf2, hits give low values 0.977 | S. cerevisiae deletion strains, locus YOR316C, strain cot1, hits give low values 0.988 | S. cerevisiae deletion strains, locus YPL051W, strain arl3, hits give low values 0.954 | S. cerevisiae deletion strains, locus YPL055C, strain LGE1, hits give low values 1 | S. cerevisiae deletion strains, locus YPL078C, strain atp4, hits give low values 0.917 | S. cerevisiae deletion strains, locus YPL106C, strain sse1, hits give low values 0.929 | S. cerevisiae deletion strains, locus YPL240C, strain hsp82, hits give low values 0.974 | S. cerevisiae deletion strains, locus YPL241C, strain CIN2, hits give low values 0.994 | S. cerevisiae deletion strains, locus YPL256C, strain CLN2, hits give low values 1.03 | S. cerevisiae deletion strains, locus YPR119W, strain clb2, hits give low values 0.972 | S. cerevisiae deletion strains, locus YPR141C, strain kar3, hits give low values 0.98 | S. cerevisiae deletion strains, locus YPR163C, strain tif3, hits give low values 1 | S. cerevisiae deletion strains, locus YPR167C, strain met16, hits give low values 0.982 | S. cerevisiae deletion strains, strain wtn01, hits give low values 0.964 | S. cerevisiae strains, strain wild type, hits give low values 1
